Holding throughout (assay): yeast three-hybrid, YBZ-1, SC-Leu-His + 0.5 mM 3-AT, 4 days
Settings in all cases: tags: N-Gal4 AD-HA kept; label: inside an RPR1-promoter hybrid RNA with tandem MS2 sites; ssRNA

One assay has as its target PUM1 PUF domain R8-KFG (Homo sapiens, UniProt Q14671 828-1176, N1122K;Y1123F;Q1126G). The method in brief: (§1)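 A centromeric plasmid in strain YBZ-1 co-expressed Pumilio-1 PUF domain libraries, randomized at the three base-contacting residues of each repeat, with matching RNA elements; the strain carries a LexA–MS2 coat fusion and a HIS3 reporter. After four days on SC-Leu (input) or SC-Leu-His + 0.5 mM 3-AT (selection), the repeat regions were PCR-amplified and Illumina-sequenced. The interaction score is the log change in variant frequency from input to selection, using log2 and a pseudocount of 1 where absent.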

The next assay addresses PUM1 PUF domain R2-KCA (Homo sapiens, UniProt Q14671 828-1176, N899K;Y900C;Q903A). The gist of the method:
as §1

A further assay deals with PUM1 PUF domain R2-EWA (Homo sapiens, UniProt Q14671 828-1176, N899E;Y900W;Q903A). The method in brief: as §1
For a further assay, the target named is PUM1 PUF domain R3-EFG (Homo sapiens, UniProt Q14671 828-1176, C935E;R936F;Q939G). The gist of the method:
as §1

In a further assay the target is PUM1 PUF domain R3-SWL (Homo sapiens, UniProt Q14671 828-1176, C935S;R936W;Q939L). The method in brief: as §1
The next assay concerns the target PUM1 PUF domain R5-DHK (Homo sapiens, UniProt Q14671 828-1176, C1007D;R1008H;Q1011K). The method in brief: as §1
In the next assay the target is PUM1 PUF domain R5-VYY (Homo sapiens, UniProt Q14671 828-1176, C1007V;R1008Y;Q1011Y). The method in brief: as §1
The target in a further assay is T1, PUM1 PUF domain R6-CWA (Homo sapiens, UniProt Q14671 828-1176, N1043C;Y1044W;Q1047A).
T1 sequence: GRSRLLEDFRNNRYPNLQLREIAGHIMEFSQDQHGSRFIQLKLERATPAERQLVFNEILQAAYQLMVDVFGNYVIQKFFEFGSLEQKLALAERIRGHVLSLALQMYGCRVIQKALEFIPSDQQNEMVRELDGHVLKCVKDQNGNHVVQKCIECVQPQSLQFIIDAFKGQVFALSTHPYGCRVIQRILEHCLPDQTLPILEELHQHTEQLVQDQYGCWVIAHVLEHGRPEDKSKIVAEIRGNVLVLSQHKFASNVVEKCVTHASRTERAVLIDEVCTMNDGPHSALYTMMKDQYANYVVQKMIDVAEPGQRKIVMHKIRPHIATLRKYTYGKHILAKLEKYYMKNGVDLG
The gist of the method: as §1

In the next assay the target is PUM1 PUF domain R1-RCM (Homo sapiens, UniProt Q14671 828-1176, S863R;R864C;Q867M). The gist of the method: as §1
For the next assay, the target named is PUM1 PUF domain R8-TYC (Homo sapiens, UniProt Q14671 828-1176, N1122T;Q1126C). The method in brief: as §1
Sequence of PUM1 PUF domain R8-TYC (Q14671 828-1176 N1122T/Q1126C): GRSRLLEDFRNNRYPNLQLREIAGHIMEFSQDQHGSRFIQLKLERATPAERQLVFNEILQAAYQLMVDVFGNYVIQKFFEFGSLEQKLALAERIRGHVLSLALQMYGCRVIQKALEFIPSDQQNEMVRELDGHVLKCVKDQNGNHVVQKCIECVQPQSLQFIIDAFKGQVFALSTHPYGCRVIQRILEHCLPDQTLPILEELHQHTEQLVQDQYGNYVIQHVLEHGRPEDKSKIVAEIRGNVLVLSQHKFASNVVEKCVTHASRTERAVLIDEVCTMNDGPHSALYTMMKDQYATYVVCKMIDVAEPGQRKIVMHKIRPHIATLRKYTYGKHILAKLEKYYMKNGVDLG

Sequence of PUM1 PUF domain R2-KCA (Q14671 828-1176 N899K/Y900C/Q903A): as the sequence (Q14671 828-1176 N1122T/Q1126C) above, with N72K, Y73C, Q76A, T295N, C299Q counted along it

In the case of “GGCUAGAACUAGUGGAUCCCCCGGCGCCCGGCGGCUCGAGCCCGGGUAAGGGUAAAUAGUCUGCAUGCCGCCGGGCGCCAUGCCUGCAGGUCGACUCUAGAAAACAUG”, the binding signal in the assay with PUM1 PUF domain R8-KFG was 4.73 log2 enrichment (interaction score). As to “GGCUAGAACUAGUGGAUCCCCCGGCGCCCGGCGGCUCGAGCCCGGGUAAGUGUAAAGAGUCUGCAUGCCGCCGGGCGCCAUGCCUGCAGGUCGACUCUAGAAAACAUG”, the values for the binding signal in the assay with PUM1 PUF domain R2-KCA and with PUM1 PUF domain R2-EWA were 3.39 log2 enrichment (interaction score) and 2.1 log2 enrichment (interaction score), respectively.

Consider “GGCUAGAACUAGUGGAUCCCCCGGCGCCCGGCGGCUCGAGCCCGGGUAAGUGUAAUUAGUCUGCAUGCCGCCGGGCGCCAUGCCUGCAGGUCGACUCUAGAAAACAUG”, for which the binding signal with PUM1 PUF domain R3-EFG is 3.8 log2 enrichment (interaction score); in the assay with PUM1 PUF domain R3-SWL it was 1.78 log2 enrichment (interaction score).

For the sequence “GGCUAGAACUAGUGGAUCCCCCGGCGCCCGGCGGCUCGAGCCCGGGUAAGUGUAAAUAGUCUGCAUGCCGCCGGGCGCCAUGCCUGCAGGUCGACUCUAGAAAACAUG”, the binding signal was 4.8 log2 enrichment (interaction score) with PUM1 PUF domain R3-EFG; 2.94 log2 enrichment (interaction score) with PUM1 PUF domain R5-DHK; 2.98 log2 enrichment (interaction score) in the assay with PUM1 PUF domain R5-VYY; 3.24 log2 enrichment (interaction score) with PUM1 PUF domain R3-SWL; 4.17 log2 enrichment (interaction score) with PUM1 PUF domain R6-CWA; 6.69 log2 enrichment (interaction score) with PUM1 PUF domain R8-KFG. Regarding “GGCUAGAACUAGUGGAUCCCCCGGCGCCCGGCGGCUCGAGCCCGGGUAAGUGUAAAUGGUCUGCAUGCCGCCGGGCGCCAUGCCUGCAGGUCGACUCUAGAAAACAUG”, the binding signal with PUM1 PUF domain R1-RCM was 0.08 log2 enrichment (interaction score). On to “GGCUAGAACUAGUGGAUCCCCCGGCGCCCGGCGGCUCGAGCCCGGGUAAGUGUAAGUAGUCUGCAUGCCGCCGGGCGCCAUGCCUGCAGGUCGACUCUAGAAAACAUG”, for which, in the assay with PUM1 PUF domain R3-EFG, the binding signal is 4.12 log2 enrichment (interaction score). With “GGCUAGAACUAGUGGAUCCCCCGGCGCCCGGCGGCUCGAGCCCGGGUAAGUGUAAAAAGUCUGCAUGCCGCCGGGCGCCAUGCCUGCAGGUCGACUCUAGAAAACAUG”, the binding signal with PUM1 PUF domain R2-EWA was 5.74 log2 enrichment (interaction score).

As to “GGCUAGAACUAGUGGAUCCCCCGGCGCCCGGCGGCUCGAGCCCGGGUAAGUGUAACUAGUCUGCAUGCCGCCGGGCGCCAUGCCUGCAGGUCGACUCUAGAAAACAUG”, in the assay with PUM1 PUF domain R3-EFG, the binding signal is 2.94 log2 enrichment (interaction score). “GGCUAGAACUAGUGGAUCCCCCGGCGCCCGGCGGCUCGAGCCCGGGUAAGCGUAAAUAGUCUGCAUGCCGCCGGGCGCCAUGCCUGCAGGUCGACUCUAGAAAACAUG”: the binding signal in the assay with PUM1 PUF domain R8-TYC is 2.53 log2 enrichment (interaction score); with PUM1 PUF domain R8-KFG it was 2.54 log2 enrichment (interaction score).

Turning to “GGCUAGAACUAGUGGAUCCCCCGGCGCCCGGCGGCUCGAGCCCGGGUAAGUGUAAAUCGUCUGCAUGCCGCCGGGCGCCAUGCCUGCAGGUCGACUCUAGAAAACAUG”, the binding signal with PUM1 PUF domain R1-RCM was 2.75 log2 enrichment (interaction score).

(Values after paper PMC8384837, “Expanding the binding specificity for RNA recognition by a PUF domain”.)
